Source: PubChem
CYP2C9 inhib = inhibitors of human CYP2C9. P11712. CYP2C9 Supersomes, luciferin-H conversion, luminescence. inhibition, % at 5 µM. 96,000 compounds, 20% hits. AID 777;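 active means blocking of liver enzyme CYP2C9 beyond about 50% at 5 µM, limit read from the data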
Target sequence (P11712 whole entry, looked up): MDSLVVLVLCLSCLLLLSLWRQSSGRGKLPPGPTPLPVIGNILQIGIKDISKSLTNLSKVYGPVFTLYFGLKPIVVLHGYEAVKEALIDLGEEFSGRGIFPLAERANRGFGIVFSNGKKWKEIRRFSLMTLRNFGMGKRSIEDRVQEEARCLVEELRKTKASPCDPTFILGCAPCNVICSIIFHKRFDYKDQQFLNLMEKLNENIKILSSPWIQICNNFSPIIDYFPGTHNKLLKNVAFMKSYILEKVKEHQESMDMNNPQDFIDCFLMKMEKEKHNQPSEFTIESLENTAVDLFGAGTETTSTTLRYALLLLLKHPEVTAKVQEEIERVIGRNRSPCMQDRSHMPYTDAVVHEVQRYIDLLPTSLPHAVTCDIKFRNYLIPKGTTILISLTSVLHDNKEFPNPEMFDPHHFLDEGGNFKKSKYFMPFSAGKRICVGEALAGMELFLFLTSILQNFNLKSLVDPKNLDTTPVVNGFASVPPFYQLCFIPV
CYP2C19 activ = increases human CYP2C19 enzyme activity. P33261. recombinant CYP2C19, luciferin-H EGE luminescence; active compounds read high; 0 = fully inhibited enzyme, 1 = untreated enzyme. activation factor at 5 µM. 96,000 tested, under 10 active. AID 1025;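 active means activation factor of at least 2 at 5 µM in the primary screen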;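 further: 0 = wells with 2.5 mM tranylcypromine and 1 = vehicle-only wells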
CYP2C19 inhib = inhibitors of human CYP2C19. inhibition, % at 5 µM. AID 778. P33261. CYP2C19 Supersomes, luciferin-H EGE luminescence, 30 min. 96,000 compounds, 21% hits;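 active means CYP2C19 inhibition above a set limit at 5 µM in the primary screen, cut at about 50% in these data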;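 further: plate controls were negative control wells for no effect and 2.5 mM tranylcypromine positive control for full effect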
EphB4 ephrin blk = EphB4-ephrin-B2 interaction antagonism; EphB4 LBD / TNYL-RAW-Alexa532 peptide, fluorescence polarization; inhibition, % at 7 µM; 97,000 compounds, 0.15% hits;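 active means inhibition above the screen-wide mean inhibition plus 3 SD, cut at about 15% in these data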;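 further: 0% = DMSO wells and 100% = excess unlabeled TNYL-RAW peptide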
CYP2C9 activ = activators of human CYP2C9; P11712; recombinant CYP2C9, luciferin-H conversion, luminescence; active compounds read high; factor 1 = untreated enzyme, 0 = blocked; activation factor at 5 µM; 96,000 compounds, 1.4% hits; AID 1024;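 active means activation factor of 2 or more for CYP2C9 at a 5 µM dose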;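 further: 0 = sulfaphenazole-blocked wells and 1 = vehicle-only wells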
Active calls of the source: *; . = no result given. An excerpt weighted towards active compounds, which were near 27% of everything screened.

SMILES | CYP2C9 inhib | CYP2C19 activ | CYP2C19 inhib | EphB4 ephrin blk | CYP2C9 activ
Cc1nc(Nc2ccc3c(c2)OCO3)c2oc3ccccc3c2n1 | 66* | 0.5 | 55* | -1 | 0.3
CC(C)n1cc(NC(=O)C2CC(c3cccc(Br)c3)=NO2)cn1 (configuration not stated) | -9 | 0.7 | 27 | -3 | 1.1
CCOC(=O)C1C(=O)NC(N2CCc3ccccc32)=NC1c1ccccc1 (configuration not stated) | -10 | 0.9 | 8 | 2 | 1.1
Cc1nc2c(C(=O)N3CCN(c4ccccn4)CC3)cnn2c(C)c1Cc1cccc(Cl)c1 | 74* | 0 | 98* | -1 | 0.3
CN(CC(=O)NCCC1=CCCCC1)S(=O)(=O)c1ccc2c(c1)c(=O)n(C)c(=O)n2C | -54 | 0.7 | 26 | 3 | 1.5
COc1ccccc1CN1C(=S)SC(C)(C)C1NO (configuration not stated) | 68* | 0.1 | 91* | -7 | 0.3
CCOC(=O)C1=C(c2ccccc2)N=c2s/c(=C\c3ccco3)c(=O)n2C1c1cccs1 (configuration not stated) | . | . | . | -2 | .
CCOC(=O)C1CCCN(CC(=O)Nc2c(C(=O)OC)[nH]c3ccc(C)cc23)C1 (configuration not stated) | 60* | 0.6 | 43 | 2 | 0.4
Cn1c(-c2c(N)n(C3CCCC3)c3nc4ccccc4nc23)nc2ccccc21 | 14 | 0.9 | 6 | -4 | 0.9
COc1ccccc1C(=O)NCCn1cc(SCC(=O)Nc2nnc(C)s2)c2ccccc21 | 76* | 0.6 | 44 | -3 | 0.2
O=C(Nc1ccncc1)c1cc(F)cc(F)c1 | 41 | 0.1 | 86* | 4 | 0.6
O=C(c1ccc(Cl)cc1)C1CCN(C(=O)N2CCOCC2)CC1 | 14 | 0.8 | 19 | 2 | 0.9
COc1cccc(C(c2nnnn2Cc2ccccc2)N2CCN(C3CCCC3)CC2)c1OC (configuration not stated) | 6 | 1 | 4 | -12 | 0.9
COc1ccc(C2c3c(-c4ccccc4O)n[nH]c3C(=O)N2CCc2ccc(OC)c(OC)c2)cc1 (configuration not stated) | 96* | 0.1 | 86* | 6 | 0
O=C(CSc1nnc(Nc2ccccc2)s1)NCc1ccco1 | 37 | 0.6 | 42 | 0 | 0.6
COc1ccc(CCN(C)C(=O)CSc2nccn2C)cc1OC | 3 | 0.8 | 22 | -11 | 1
Cn1c(=O)n(C)c2cc(/C=N/n3cnnc3)ccc21 | 12 | 0.8 | 17 | -15 | 0.9
O=C(c1cc2ccccc2oc1=O)N1CCN(Cc2ccc3c(c2)OCO3)CC1 | -20 | 0.8 | 24 | 1 | 1.2
CC1=CC(=C2C(=O)c3ccccc3C2=O)C=C(C)N1Cc1ccco1 | 68* | 0.5 | 51* | -4 | 0.3
CCN(CC)S(=O)(=O)c1ccc2c(c1)c(=O)c(C(=O)NCCOC)cn2C | 31 | 1 | 1 | -7 | 0.7
Clc1ccccc1CSc1ncccn1 | -34 | 0.5 | 53* | 5 | 1.3
O=C(Cc1ccccc1)Nc1ccccc1N1CCN(c2ccccc2)CC1 | 14 | 0.8 | 16 | -2 | 0.9
COc1ccc(C=NCCCN2CCOCC2)cc1 | . | . | . | -6 | .
CS(=O)(=O)N(CC(=O)Nc1ccccc1Sc1ccccc1)c1cccc(Br)c1 | 66* | 0.9 | 14 | -4 | 0.3
CC1=C(C(=O)OCCOC(C)C)C(c2cccnc2)C2=C(CCCC2=O)N1 (configuration not stated) | 56* | 0.3 | 70* | -5 | 0.4
SMILES | CYP2C9 inhib | CYP2C19 activ | CYP2C19 inhib | EphB4 ephrin blk | CYP2C9 activ
Cc1ccc(C)c(CN2C(=O)C(C)Oc3ccc(C)cc32)c1 (configuration not stated) | 9 | 0.6 | 43 | 0 | 0.9
COc1ccc(C(=O)/C=C/N2CCCCC2)cc1OC | -159 | 1 | 4 | . | 2.6*
COc1cc(/C=N/NC(=O)CCn2c3ccccc3c3ccccc32)ccc1O | 65* | 0.4 | 60* | -7 | 0.3
CC(C)c1nc(N2CCOCC2)c(C#N)c2c1CCC2 | 22 | 0.8 | 16 | -1 | 0.8
O=C(Nc1ccc2c(c1)CCC2)c1cnccn1 | -10 | 0.3 | 68* | 12 | 1.1
CCOc1ccc(OCC)c(NC(=O)C2CCN(S(=O)(=O)c3cccc4nonc34)CC2)c1 | 11 | 0.9 | 12 | 5 | 0.9
Cc1ccc(SCC(=O)Nc2ccccc2C(=O)O)cc1 | 85* | 0.7 | 34 | 1 | 0.2
CCC(=O)n1nc(-c2ccccc2)nc1NCc1ccccc1 | 16 | 0.8 | 16 | -2 | 0.8
COc1ccc(/C=N/Nc2nc(Nc3ccccc3)nc(N3CCCCC3)n2)cc1OC | 19 | 0.3 | 71* | 4 | 0.8
COCc1cc(C)nc(SCC(=O)Nc2ccc3c(c2)OCO3)c1C#N | 22 | 0.2 | 76* | -4 | 0.8
Oc1ccc(-c2cn3c(n2)SCC3)cc1O | 37 | 0.8 | 22 | -4 | 0.6
Cc1ccc(N2CCCCn3c2nc2c3c(=O)[nH]c(=O)n2C)cc1 | 12 | 0.9 | 8 | 9 | 0.9
Cc1noc(C)c1COC(=O)c1cccc(S(=O)(=O)N2CCCCCC2)c1 | 96* | 0.1 | 91* | . | 0
O=C1c2ccccc2C(=O)N1CCCCSc1nnc2ccccn12 | 9 | 0.8 | 22 | -13 | 0.9
CCOC(=O)c1oc2ccc(S(=O)(=O)Nc3ccc4c(c3)n(C)c(=O)n4C)cc2c1C | 94* | 0.2 | 79* | -1 | 0.1
Cc1ccc(NC(=O)CNc2ccc(OC(C)C)cc2)cc1 | 70* | 0.7 | 33 | -1 | 0.3
COc1ccc(CCNC(=O)COc2nsnc2N2CCOCC2)cc1OC | 15 | 0.9 | 9 | 4 | 0.9
CS(=O)(=O)Nc1ccccc1C(=O)c1ccccc1 | -19 | 0.4 | 61* | -5 | 1.2
Cc1ccc(C2c3c(-c4ccccc4O)n[nH]c3C(=O)N2Cc2ccncc2)cc1 (configuration not stated) | 34 | 0.6 | 41 | -11 | 0.7
O=S(=O)(c1ccc(Oc2ccc(-c3nnco3)cc2)nc1)N1CCC(Cc2ccccc2)CC1 | 58* | 0.9 | 15 | -9 | 0.4
Cc1oc(-c2nc3ccccc3n2C)cc1C(=O)c1ccccc1 | . | . | . | 1 | .
CCC(C)NS(=O)(=O)c1ccc(NC(=O)c2c(-c3ccccc3)noc2C)cc1 (configuration not stated) | 62* | 0.1 | 86* | 3 | 0.4
N#Cc1c(NC(=O)COC(=O)c2ccc(F)cc2)sc2c1CCC2 | 15 | 1 | 1 | -2 | 0.8
Cc1ccc(C)c(NS(=O)(=O)c2cc(C(=O)NCCC3=CCCCC3)ccc2C)c1 | 24 | 1.1 | -5 | -5 | 0.8
Cc1cc(C(=O)OCC(=O)NC(=O)NC(C)(C)C)c(C)o1 | 6 | 0.7 | 31 | -1 | 0.9
COc1ccc(C(C)=O)cc1CSc1nc2ccccc2o1 | 56* | 0.6 | 41 | 5 | 0.4
CCOC(=O)Nc1ccc(S(=O)(=O)NCCCN2CCOCC2)cc1 | 1 | 1.2 | -17 | 8 | 1
Cc1cc(C)nc(N2CCC(C(=O)NCCc3ccccc3)CC2)n1 | -74 | 0.9 | 8 | 0 | 1.7
Cc1cc(NC(=O)CN2CCOCC2)n(-c2nc3ccccc3s2)n1 | 40 | 0.9 | 8 | -2 | 0.6
